The campaign covered roughly 2,400 compounds. About 750 (31%) were called active.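 The calls were made as follows: active = median signal gain over dofetilide-blocked control wells reaching their mean plus 3 SD, so readout 1 at least 0; inactive = the rest.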 Some of the results follow.
target: Voltage-gated inwardly rectifying potassium channel KCNH2 (Homo sapiens) (UniProt Q12809); experiment: hERG protection against dofetilide inhibition, confirmation, cell-based, thallium flux, duplicate retest, dofetilide IC70 (AID 1835); conditions: hERG cell line, FluxOR thallium flux, dofetilide-blocked; at 10 µM; active compounds read high
Sequence (Q12809 whole entry, looked up): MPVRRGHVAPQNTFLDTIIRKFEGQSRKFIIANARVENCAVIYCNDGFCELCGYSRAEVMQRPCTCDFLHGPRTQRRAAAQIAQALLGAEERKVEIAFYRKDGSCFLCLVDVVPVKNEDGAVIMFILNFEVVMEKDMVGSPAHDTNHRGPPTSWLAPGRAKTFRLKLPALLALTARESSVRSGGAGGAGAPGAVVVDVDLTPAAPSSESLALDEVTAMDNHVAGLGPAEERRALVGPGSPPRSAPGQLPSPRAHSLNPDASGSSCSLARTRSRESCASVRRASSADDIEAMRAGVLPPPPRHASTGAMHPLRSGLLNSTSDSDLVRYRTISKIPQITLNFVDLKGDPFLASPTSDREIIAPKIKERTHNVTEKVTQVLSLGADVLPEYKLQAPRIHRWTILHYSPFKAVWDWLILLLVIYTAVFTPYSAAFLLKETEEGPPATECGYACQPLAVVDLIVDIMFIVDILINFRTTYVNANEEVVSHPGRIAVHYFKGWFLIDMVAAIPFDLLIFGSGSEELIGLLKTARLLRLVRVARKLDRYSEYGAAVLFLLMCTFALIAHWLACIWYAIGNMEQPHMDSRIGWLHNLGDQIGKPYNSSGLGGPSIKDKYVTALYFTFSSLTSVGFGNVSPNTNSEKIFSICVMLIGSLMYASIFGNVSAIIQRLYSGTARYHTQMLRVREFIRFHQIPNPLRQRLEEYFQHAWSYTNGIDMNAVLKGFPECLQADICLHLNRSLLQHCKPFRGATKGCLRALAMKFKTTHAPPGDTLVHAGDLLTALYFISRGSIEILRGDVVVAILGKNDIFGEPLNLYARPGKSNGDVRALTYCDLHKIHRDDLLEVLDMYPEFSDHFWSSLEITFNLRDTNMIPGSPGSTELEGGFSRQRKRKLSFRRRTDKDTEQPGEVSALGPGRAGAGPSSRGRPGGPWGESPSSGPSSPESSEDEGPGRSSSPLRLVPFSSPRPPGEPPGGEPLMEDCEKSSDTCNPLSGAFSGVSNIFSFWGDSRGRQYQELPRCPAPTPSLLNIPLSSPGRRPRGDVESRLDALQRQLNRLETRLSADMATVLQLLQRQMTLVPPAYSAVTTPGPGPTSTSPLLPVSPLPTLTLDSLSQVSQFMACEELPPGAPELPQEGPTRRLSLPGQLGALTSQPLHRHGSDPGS

| Structure (SMILES) | activity increase over dofetilide control, less the hit threshold |
| --- | --- |
| COc1ccc(C(=O)CC(=O)C(=O)Nc2ccccc2)cc1 | 5% (active) |
| COC(=O)c1ccc(C(=O)NC(=S)Nc2nc3c(s2)CC(C)CC3)cc1 (stereo not given) | -10% (inactive) |
| O=C(CCl)NCCN1C(=O)S/C(=C\c2cccnc2)C1=O | -5% (inactive) |
| COc1ccc(C(=O)NNC(=O)CSc2nnc(COc3ccccc3)n2C)cc1 | -24% (inactive) |
| O=C(NCC1CCCO1)c1ccc2c(=O)n(Cc3ccco3)c(SCC(=O)N3CCCC3)nc2c1 (stereo not given) | 0% (inactive) |
| O=c1c(-c2ccc(Cl)cc2)[n+]([O-])c2ccccc2n1O | 64% (active) |
| CC(=O)NCCC(=O)N(C)CC1CCN(CCc2cccc(C(F)(F)F)c2)CC1 | -6% (inactive) |
| O=C1NC(=S)S/C1=C\c1ccc2ccccc2c1 | 28% (active) |
| Cc1ccsc1/C=N/NC(=O)CNC(=O)c1ccccc1 | -2% (inactive) |
| Cc1ccccc1C(=O)c1cn[nH]c1-c1ccccc1O | -29% (inactive) |
| COc1ccc(N2CCN(C(=S)Nc3cccc(OC)c3)CC2)cc1 | -11% (inactive) |
| CCOC(=O)c1cnc(-n2nc(C)cc2C)nc1NNc1nc(-c2ccccc2)cc(-c2ccccc2)n1 | -12% (inactive) |
| O=C(Nc1nc(=S)ss1)c1ccc(Cl)cc1Cl | 70% (active) |
| COc1cc(C2c3c(n[nH]c3C)C(=O)N2c2ccc(C)cc2)ccc1O (stereo not given) | -15% (inactive) |
| Cn1c(CNC(=O)c2ccccc2F)nnc1SCc1nc2ccccc2c(=O)[nH]1 | -9% (inactive) |
| COC(=O)C1=NN(C(=O)c2cccc(Br)c2)C(O)(c2ccc(Cl)cc2)C1 (stereo not given) | 86% (active) |
| CC1Cc2ccccc2N1C(=S)NC(=O)c1ccc(Cl)cc1Cl (stereo not given) | 55% (active) |
| S=c1[nH]c2cc(Cl)ccc2s1 | 93% (active) |
| CC1CCCCC1NC(=S)NC(=O)c1sc2ccccc2c1Cl (stereo not given) | 5% (active) |
| COC(=O)Cn1c(=NC(=O)c2sc3ccccc3c2Cl)sc2cc(S(N)(=O)=O)ccc21 | -2% (inactive) |
| CCC(NS(=O)(=O)c1ccc(OC)cc1)C(=O)O (stereo not given) | -13% (inactive) |
| CN(C(=O)c1ccc(Cl)c(S(=O)(=O)N2CCOCC2)c1)c1ccccc1C(=O)O | 7% (active) |
| CC(C)OC(=O)c1c2nc3ccccc3nc2n2c1[nH]c(=O)c1ccccc12 | 85% (active) |
| O=Cc1cc(-c2ccccc2)[nH]c1-c1ccccc1 | -19% (inactive) |
| CN(C)/C=C1/C(=O)N(c2ccc([N+](=O)[O-])cc2)N=C1c1ccccc1 | 2% (active) |

| Structure (SMILES) | activity increase over dofetilide control, less the hit threshold |
| --- | --- |
| COc1cc(NC(=O)c2ccc3c(c2)OCO3)ccc1NC(=O)c1cccs1 | -22% (inactive) |
| Cc1[nH]n(-c2ccccc2)c(=O)c1N=Nc1ccc(C(N)=O)cc1 | -23% (inactive) |
| S=c1[nH]c2cc(-c3ccccc3)ccc2o1 | 84% (active) |
| CCC1=NN(C(=O)c2ccc(Cl)cc2)C(O)(c2ccc(C)cc2)C1 (stereo not given) | -14% (inactive) |
| Cc1onc(-c2ccccc2)c1C(=O)NC(=S)Nc1sc2c(c1C#N)CCCC2 | -3% (inactive) |
| COc1ccccc1CNC(=O)COC(=O)c1ccccn1 | -13% (inactive) |
| Cc1ccc(C)c(NC(=S)c2nc3ccccc3s2)c1 | -10% (inactive) |
| O=C(NC(=S)N(CCc1ccccc1)CCc1ccccc1)c1ccco1 | 53% (active) |
| O=S(=O)(c1ccc(F)cc1)N1CCN(c2ccc(F)cc2)CC1 | -15% (inactive) |
| Cc1cc(NC(=O)CCCn2cnc([N+](=O)[O-])n2)no1 | -9% (inactive) |
| Oc1ccc(N=Nc2ccccc2-c2nn[nH]n2)c(O)c1 | 6% (active) |
| N=C1C(=O)OCC1c1cc(Cl)ccc1NC(=O)Nc1ccccc1 (stereo not given) | -9% (inactive) |
| CCCCNC(=O)COC(=O)c1ccc(NC(C)=O)cc1 | -18% (inactive) |
| CN(C(=O)CSc1ncnc2sc(-c3ccccc3)cc12)C1CCS(=O)(=O)C1 (stereo not given) | 82% (active) |
| CN(C)Cc1c(C(=O)N/N=C/c2ccccc2OCc2c(F)cccc2Cl)nnn1-c1nonc1N | 40% (active) |
| COc1ccc(C)cc1-n1nnnc1SCc1nc2ccccc2c(=O)[nH]1 | -16% (inactive) |
| COc1cccc2sc(Nc3nnc(-c4ccc(F)cc4)o3)nc12 | 83% (active) |
| CC(C)NC(=S)NNc1nc2ccccc2s1 | -9% (inactive) |
| Cc1ccccc1-n1c(SCC(=O)N(C)C2CCS(=O)(=O)C2)nnc1-c1ccncc1 (stereo not given) | -8% (inactive) |
| O=C(CS(=O)(=O)Cc1ccccc1)Nc1ccc(Cl)cn1 | -11% (inactive) |
| c1ccc(SSc2ccccn2)nc1 | -21% (inactive) |
| Cc1ccc(C2c3c(-c4ccccc4O)n[nH]c3C(=O)N2Cc2ccncc2)cc1 (stereo not given) | -3% (inactive) |
| N#Cc1cccc(N=c2ssnc2Cl)c1 | -32% (inactive) |
| CCOC(=O)c1nc(C)n(-c2ccc(Cl)cc2)n1 | -1% (inactive) |
| Cc1cc(=O)[nH]c(SCC(=O)Nc2ccccc2C#N)c1C#N | -4% (inactive) |

— PubChem BioAssay AID1835 (Johns Hopkins Ion Channel Center, 2009)
